Screens deposited in PubChem BioAssay by several laboratories.
Only some compounds are listed: those with a hit (about 1.5% of all), similar ones and a draw of the others.
PABP1 MLLE inh: inhibitors of PABP1 MLLE–PAM2 peptide binding, primary screen, biochemical, fluorescence polarization, FITC-PAM2, GST-MLLE | AID 588489, 2011 | inhibition, % at 20 µM | hit rate 0.36% among 360,000; in the data active = inhibition above about 35%, passing the limit was not always enough;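 note: plate controls were DMSO wells with GST-MLLE for no effect and wells lacking GST-MLLE protein for full effect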
Target sequence (P11940 whole entry, looked up): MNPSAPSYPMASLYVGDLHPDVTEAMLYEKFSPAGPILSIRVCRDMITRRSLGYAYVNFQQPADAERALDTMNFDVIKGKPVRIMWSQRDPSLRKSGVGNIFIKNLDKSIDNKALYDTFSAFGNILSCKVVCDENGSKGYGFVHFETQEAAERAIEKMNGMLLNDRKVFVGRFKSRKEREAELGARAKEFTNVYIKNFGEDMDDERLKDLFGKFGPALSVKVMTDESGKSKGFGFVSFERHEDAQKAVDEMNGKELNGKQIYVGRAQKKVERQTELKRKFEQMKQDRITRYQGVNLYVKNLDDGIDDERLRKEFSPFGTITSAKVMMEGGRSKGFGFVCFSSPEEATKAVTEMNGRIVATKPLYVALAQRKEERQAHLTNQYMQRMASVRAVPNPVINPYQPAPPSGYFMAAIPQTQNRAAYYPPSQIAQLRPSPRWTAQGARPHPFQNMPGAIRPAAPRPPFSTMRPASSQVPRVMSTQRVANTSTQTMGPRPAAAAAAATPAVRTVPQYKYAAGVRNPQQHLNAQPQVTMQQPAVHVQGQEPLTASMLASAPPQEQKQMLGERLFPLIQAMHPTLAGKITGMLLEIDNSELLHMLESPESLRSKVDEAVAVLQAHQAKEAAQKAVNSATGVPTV
eIF4E-4G inh: eIF4E–eIF4G protein interaction inhibitors, primary screen, biochemical, uHTS, TR-FRET, eIF4GI fragment | Eukaryotic translation initiation factor 4E (Mus musculus) + Eukaryotic translation … | TR-FRET eIF4E-eIF4GI(517-606) binding, 2 h | inhibition, % at 21.7 µM | hit rate 0.37% among 220,000 | AID 782, 2007;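 active = inhibition above about 30%, limit read from the data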;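 note: 0% = full FRET control wells and 100% = background wells lacking eIF4GI fragment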
eIF4H FP inh: human eIF4H binding inhibitors, primary screen, translation initiation inhibitor project, biochemical, uHTS, fluorescence polarization | hit rate 0.94% among 290,000 | eIF4H fluorescence polarization binding assay | Eukaryotic translation initiation factor 4H (Homo sapiens), Q15056 | inhibition, % at 35 µM | AID 2012, 2009;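 note: calls also rest on retests at 20 µM and on dose response follow-up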
PABP FP inh: PABP poly(A) RNA binding inhibitors, primary screen, biochemical, fluorescence polarization, uHTS. Polyadenylate-binding protein 1 (Homo sapiens), P11940. calls only at 35 µM. hit rate 1% among 290,000. AID 2014, 2009;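 note: calls also rest on retests at 20 µM and on dose response follow-up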
Starred values were filed as active, the others as inactive; i = inactive; ? = inconclusive; nt = no result shown; + = active, no number; [ ] = dose if it differs, or a comment. Unless noted, the rule behind the calls is not given here.

SMILES | PABP1 MLLE inh | eIF4E-4G inh | eIF4H FP inh | PABP FP inh
Cc1c(C)c2cc(Cl)c(O)c(CN(C)C)c2oc1=O | -10 | 2 | 15 | i
O=C1c2ccccc2-c2onc3ccc(N4CCCC4)c1c23 | i | 34* | ? | i
Oc1ccc(C=Nc2ccc3ncccc3c2)c(O)c1 | nt | 0 | 81* | +
COCC(=O)N1C[C@H]2CON(C)[C@H]2C[C@H]1c1ccc(N2CCCCC2)cc1 | -9 | nt | nt | nt
COc1ccc(NC(=O)CSc2ccc(-c3ccco3)nn2)cc1 | 17 | nt | 12 | i
Cc1c(/C=C(\C#N)c2nn(-c3ccccc3)c(N)c2C#N)c2ccccc2n1Cc1ccc(F)cc1 | -39 | -7 | 52* | +
COc1cccc(NC(=O)COC(=O)c2c(C)nn(-c3ccccc3)c2C)c1 | -6 | nt | nt | nt
CCOC(=O)N(C)c1c(CC)nc2c(OCCOc3ccccc3)cccn12 | -4 | nt | nt | nt
Cc1c(C(=O)O)cccc1-n1c(C)cc(C=O)c1C | -6 | 0 | 72* | i
CN(C)c1ccc(CCc2ccc(N)cc2)cc1 | 1 | nt | nt | nt
COc1ccc(-n2ccnc(SCC(=O)NC3CCCC3)c2=O)cc1OC | 51* | nt | nt | nt
CC1=C(C(=O)N2CCCCCC2)CC(CC(=O)NC(c2ccccc2)c2ccccc2)C(=O)N1Cc1ccccc1 (configuration not stated) | 9 | nt | nt | nt
O=C(C1CCN(Cc2ccccc2)CC1)N1CCN(C/C=C/c2ccccc2)CC1 | 6 | 1 | -6 | i
COc1ccc(NS(=O)(=O)c2cccc(C(=O)N3CCN(C/C=C/c4ccccc4)CC3)c2)cc1 | -11 | nt | nt | nt
CCCCCC(=O)N1C[C@H](O)[C@@H](n2cc(COC(=O)c3ccccc3)nn2)C[C@@H]1c1ccc(OC)cc1 | -4 | nt | nt | nt
N#Cc1ccsc1NC(=O)CN1C(=O)NC2(CCCCC2)C1=O | -30 | nt | 68 | +
O=C(CSc1nc2ccc(Nc3nc(N4CCCC4)nc(N4CCCC4)n3)cc2s1)NCc1ccco1 | -30 | 92* | 5 | i
CCCS(=O)(=O)NC(=O)C1(C)CCN(C(=O)Cc2ccc3ccccc3c2)C1 (configuration not stated) | 9 | nt | nt | nt
O=c1[nH]c2ccccc2nc1/C=C/c1ccc(F)cc1 | -69 | 3 | 86 | +
COc1cc(/C=C2\S/C(=N/S(=O)(=O)Cc3ccccc3)NC2=O)c([N+](=O)[O-])cc1OC | 23 | -3 | 1 | i
COc1ccc(N2CCN(CCCn3cnc4c(SC)ncnc43)CC2)cc1 | -2 | nt | nt | nt
Cc1nc(NC(=O)c2ccccc2)sc1-c1cc(C(=O)N2CCOCC2)nn1Cc1ccccc1 | 4 | nt | nt | nt
Cc1ccc(F)c(CNC(=O)C2(C)CCCN2C(=O)C(C)C)c1F (configuration not stated) | -3 | nt | nt | nt
COc1ccc(C(=O)NC(=S)Nc2ccc3c4c(cccc24)CC3)cc1OC | 12 | 10 | 12* | +
Nc1n[nH]c(=S)n1/N=C1/C(=O)Nc2ccccc21 | 45* | 1 | 38 | i
SMILES | PABP1 MLLE inh | eIF4E-4G inh | eIF4H FP inh | PABP FP inh
Nc1c(C(=O)Nc2ccccc2)sc2nc3c(c(-c4ccco4)c12)CCC3 | 3 | 2 | 84* | +
O=C(CCN1C(=O)C2CC=C(Cl)CC2C1=O)NCc1ccco1 (configuration not stated) | 7 | 6 | 10 | i
O=c1[nH]ncc(N/N=C\c2cccs2)c1Cl | -4 | 4 | + | +
O=C(CCO)c1ccc(O)cc1 | -13 | 10 | 94* | +
Cc1ccccc1Cn1ccc(NC(=O)c2cc3ncc(Br)cn3n2)n1 | -2 | 14 | 53* | i
CCN=C(N/N=C/c1ccc([N+](=O)[O-])cc1)SC | -62 | 31*[fluorescence artefact?] | -1 | i
C/C(=N\Nc1ccc([N+](=O)[O-])cc1)c1cc2ccccc2o1 | -136 | 4 | 57* | i
NC1=C(Br)C(=O)c2ncccc2C1=O | 39* | nt | nt | nt
O=C(NCc1ccccc1)c1cc(C2COCCN2C(=O)c2ccccc2)on1 (configuration not stated) | 2 | nt | nt | nt
Cn1nnc(NC(=S)NC(=O)c2ccc3ccccc3c2)n1 | 49* | nt | nt | nt
Cc1cccc(OCC(=O)N/N=C/C=C/c2ccco2)c1 | -15 | 12 | 81* | i
CCc1nnc(NC(=O)Cc2ccc(OCc3c(C)noc3C)cc2)s1 | 9 | 65* | 7 | i
CC(C)NC(=O)C1(C)CCN1Cc1cccc(Cl)c1 (configuration not stated) | -10 | nt | nt | nt
COCCCn1c(=NC(=O)c2ccncc2)c(C#N)cc2c(=O)n3cccc(C)c3nc21 | 88 | 6 | ? | ?
CCCCCCNC(=O)O[C@H]1C[C@@H]2C(=O)N(c3ccccc3)C(=O)[C@@H]2[C@@H]2CN(S(=O)(=O)c3ccc(C)cc3)C[C@]12O | 5 | nt | nt | nt
COc1cc(OC)cc(C(=O)NC(=S)Nc2ccc3c4c(cccc24)CC3)c1 | 20 | -12 | 8 | i
CC1CN(CCN2CC(C)N(C=O)CC2C)C(C)CN1C=O (configuration not stated) | 0 | nt | nt | nt
C[C@@H]1CN([C@@H](C)CO)S(=O)(=O)c2ccc(Br)cc2O[C@H]1CN(C)C(=O)C1CCOCC1 | 5 | nt | nt | nt
NC(c1csc(NC(=O)Nc2ccc(OC(F)(F)F)cc2)n1)C1CCCCC1 (configuration not stated) | -14 | nt | nt | nt
O=C(NCc1ccco1)c1ccc([N+](=O)[O-])o1 | 8 | 16 | 89* | +
O=C(O)c1ccccc1NCc1ccncc1 | 13 | -3 | -7 | i
Cc1cc(=O)[nH]c(SCC(=O)NC(C)C2CC3CCC2C3)c1C#N (configuration not stated) | -1 | 3 | 3.3* | +
CC(C)OC(=O)n1c(=S)oc2ccccc21 | -59 | -2 | -7 | i
CCOc1ccc(NCc2cc3cc(OC)ccc3[nH]c2=O)cc1 | 4 | 7 | 35* | +
CC(C)C(N)c1csc(NC(=O)Nc2cccc(Cl)c2)n1 (configuration not stated) | 5 | nt | nt | nt
SMILES | PABP1 MLLE inh | eIF4E-4G inh | eIF4H FP inh | PABP FP inh
CC(=O)c1ccc([C@@H]2C[C@]34CN(Cc5cccc(C(F)(F)F)c5)S(=O)(=O)[C@H]3C[C@H]2O4)cc1 | 0 | 0 | -7 | i
Cc1cc(SCC(=O)N/N=C/c2ccc(O)c(O)c2O)c(C)cc1Br | 12 | 15 | 93* | +
O=C(N/N=C/c1ccc([N+](=O)[O-])o1)c1cc2c(ccc3ccccc32)o1 | -5 | 38* | 76 | +
CCC1Cc2[nH]c(=S)[nH]c(=O)c2C(c2ccc(Cl)cc2)O1 (configuration not stated) | 9 | nt | nt | nt
CO/N=C/C(C#N)c1ncc(C(F)(F)F)cc1Cl (configuration not stated) | 2 | 83* | 1 | i
Cc1cccc(NC(=O)CC2Nc3cccc4cccc(c34)NC2=O)c1 (configuration not stated) | 17 | -1 | 113* | +
COc1cccc(NC(=O)CN(C)CC(=O)NCc2ccco2)c1 | -19 | nt | nt | nt
